Rows were chosen to be rich in hits. Some 2.8% of all compounds tested hit in one or more screens of this group.
POLH inh = inhibitors of human DNA polymerase eta; Q9Y253; recombinant Pol eta, fluorescent DNA replication assay; Potency, µM (doses to about 114 µM), without a hit: at the highest dose activity change, negative = inhibition, usual class: inhibitors; hit rate 1.2% among 390,000; AID 588591; note: potency is the fitted concentration of half-maximal effect; % is set by controls: 0 for no effect and ±100 for the full control effect
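Pol eta at 10 nM preincubated with compounds 15 min at room temperature; reaction started with fluorescent substrate (50 nM final) and read kinetically at 0 and 10 min.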
WRN helicase inh = inhibitors of human WRN helicase. Q14191. WRN helicase unwinding, fluorescent forked duplex, kinetic. Potency, µM (highest dose often 114 µM), for inactives: at the highest dose activity change, negative = inhibition, actives largely listed as inhibitors. hit rate 0.46% among 360,000; note: potency is the fitted concentration of half-maximal effect; % is set by controls: 0 for no effect and ±100 for the full control effect; nearly all actives have a fitted effect of over 55% in size
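WRN at 20 nM final was preincubated with compound for 15 min at room temperature; reaction started with 100 nM forked duplex oligonucleotide carrying fluorophore and quencher plus 2 mM ATP (final). Unwinding followed kinetically by red fluorescence (ex 525/em 598 nm).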
POLK inh = inhibitors of human DNA polymerase kappa; purified Pol kappa, fluorescent DNA synthesis assay, 10 min; Q9UBT6; Potency, µM (top dose mostly 107 µM), for the others: top-dose activity, negative = inhibition, usual class: inhibitors; hit rate 0.53% among 400,000; note: potency is the fitted concentration of half-maximal effect; % is set by controls: 0 for no effect and ±100 for the full control effect
Target sequence (Q9UBT6 whole entry, looked up): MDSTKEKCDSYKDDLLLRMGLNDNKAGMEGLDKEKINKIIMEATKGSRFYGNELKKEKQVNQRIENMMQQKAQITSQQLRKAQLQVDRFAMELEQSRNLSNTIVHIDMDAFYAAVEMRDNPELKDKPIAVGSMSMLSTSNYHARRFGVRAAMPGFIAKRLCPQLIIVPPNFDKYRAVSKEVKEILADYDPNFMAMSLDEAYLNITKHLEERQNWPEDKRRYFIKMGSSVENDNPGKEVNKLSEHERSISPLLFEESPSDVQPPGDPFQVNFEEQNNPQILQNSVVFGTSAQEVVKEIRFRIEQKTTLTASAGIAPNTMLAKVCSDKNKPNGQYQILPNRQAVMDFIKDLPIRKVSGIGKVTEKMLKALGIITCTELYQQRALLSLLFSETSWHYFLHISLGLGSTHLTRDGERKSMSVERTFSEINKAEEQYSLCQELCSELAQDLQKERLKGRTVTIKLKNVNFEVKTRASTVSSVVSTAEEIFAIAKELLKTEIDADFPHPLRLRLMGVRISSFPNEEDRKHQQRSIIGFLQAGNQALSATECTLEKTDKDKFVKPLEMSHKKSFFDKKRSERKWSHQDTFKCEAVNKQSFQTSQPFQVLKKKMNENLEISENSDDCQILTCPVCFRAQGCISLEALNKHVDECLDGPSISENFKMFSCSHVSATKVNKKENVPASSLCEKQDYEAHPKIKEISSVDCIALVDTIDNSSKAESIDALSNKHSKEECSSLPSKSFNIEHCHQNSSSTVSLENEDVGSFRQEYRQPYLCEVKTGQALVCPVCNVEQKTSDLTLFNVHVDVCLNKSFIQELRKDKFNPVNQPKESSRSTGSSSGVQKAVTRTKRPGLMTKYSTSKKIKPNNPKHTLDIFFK
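First, compounds were pin-transferred onto 10 nM Pol kappa. After 15 min at room temperature, substrate was added to 50 nM final. Fluorescence was then measured kinetically at 0 and 10 min.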
PI5P4Ka inh = PI5P4K alpha (human) kinase inhibition | max response, % | PI5P4Kalpha enzyme, ADP-Glo luminescence, 60 min; active compounds read low | hit rate 1.2% among 330,000 | P48426; active = max response of -50% or lower; inconclusive = between -30% and -50%; inactive = -30% or higher; note: value at the top dose of about 77 µM; % is set by controls: 0 for no effect and ±100 for the full control effect
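Quantitative HTS of the MLSMR library against PI5P4Kalpha with substrate. ATP added last at 5 microM final; room temperature, 60 minutes. Remaining ATP depleted, ADP converted and read as luminescence.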
Pol beta inh = DNA polymerase beta (human) inhibition. P06746. Pol beta primer extension/strand displacement, fluorescence kinetic. Potency, µM (titrated, usually from 114 µM), for the others: top-dose activity change, negative = inhibition, usual class: inhibitors. hit rate 1.3% among 340,000. AID 485314; note: potency is the fitted concentration of half-maximal effect; % is set by controls: 0 for no effect and ±100 for the full control effect
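Curves were derived by four-parameter Hill fits of normalized qHTS data. The kinetic fluorescent primer-extension read was taken at 0 and 10 min after 50 nM substrate, following a 15 min room-temperature preincubation of 10 nM enzyme with compounds.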
POLI inh = blocks human DNA polymerase iota activity; Pol iota fluorescent replication assay, 10 min; Potency, µM (doses to about 115 µM), inactives show top-dose activity, negative = inhibition, hits mostly inhibitors; hit rate 1% among 390,000; note: potency is the fitted concentration of half-maximal effect
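Pol iota at 10 nM preincubated 15 min with compounds at room temperature; reaction started with fluorescent substrate, 50 nM final. Fluorescence read kinetically at 0 and 10 min; buffer-only wells as negative control.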
* marks the source's active call; other numbers are inactive results; ? = inconclusive; · = no result given; [ ] = dose if it differs, or a comment. Unless noted, calls come from the whole dose curve; as a rule, active = well fitted curve in the direction sought with a large enough effect; inconclusive = small, poorly fitted or top-dose-only effect, or another doubt; inactive = no such curve, though single readings can be large; an effect the other way counts as inactive or inconclusive.

SMILES | POLH inh | WRN helicase inh | POLK inh | PI5P4Ka inh | Pol beta inh | POLI inh
CCC(=O)N1CCCC(C(=O)Nc2ccc3cn[nH]c3c2)CC1 (stereo unspecified) | · | 0.2% | · | 4.4 | · | ·
O=C1Nc2cc(C(=O)NCCCN3CCOCC3)ccc2S/C1=C/c1cccc(Cl)c1 | -5.0% | 4.7% | 4.4% | -50.9* | 0.3% | 7.0%
CCN(CC)c1ccc2cc(-c3nnc(-c4cccc(Cl)c4)o3)c(=O)oc2c1 | -18.1% | · | ? | · | 31.2% | 89.1µM*
O=c1cc(O)c2sc(Nc3ccc(F)c(Cl)c3)nc2[nH]1 | -12.4% | ? | -2.1% | -68.5* | 56.2µM* | 42.6%
Cc1ccc(NC(=O)CCC(=O)N/N=C/c2ccc([N+](=O)[O-])o2)cc1C | -8.2% | -12.2% | -16.5% | -11.7 | ? | ?
CC1(c2nnnn2-c2ccc3c(c2)OCCO3)CCC(=O)N1C1CCN(Cc2ccccc2)CC1 (stereo unspecified) | · | 5.7% | · | 2.3 | · | ·
CCOc1ccc(NC(=O)CSc2nnc(-c3ccccc3)n2N)cc1 | ? | -21.1% | -13.8% | -0.8 | 22.4µM* | -1.0%
Nc1ccc(-c2nc3nc(N)nc(N)c3nc2-c2ccc(N)cc2)cc1 | ? | -25.8% | 3.7% | -50.9* | 13.6% | 30.8%
CCC[C@@H](CN1CCC[C@H]1CN1C(N)=NC[C@@H]1Cc1ccccc1)N1C[C@@H]([C@H](C)CC)N(CCCC2CCCC2)C1=N | -10.3% | -21.7% | -17.9% | -86.7* | · | 12.8%
COc1ccc(Cc2nn3c(Cn4nnc5ccccc54)nnc3s2)cc1 | ? | -14.4% | -11.3% | ? | 35.5µM* | ?
COc1ccccc1/C=C/C=N/n1c(-c2cc(-c3ccccc3)n[nH]2)n[nH]c1=S | -16.9% | ? | 0.9% | -51.9* | ? | 25.3%
CCCN(CCC)CCNC(=O)c1cc2c(-c3ccc(Cl)cc3)nn(C)c2s1 | -3.2% | 13.9% | 3.6% | 3.1 | 25.1µM* | 3.8%
COc1ccc(-c2ccc(/C=C3/C(=N)N4C(C)=CSC4=NC3=O)o2)c([N+](=O)[O-])c1 | ? | ? | ? | -9.5 | ? | 17.8µM*
O=C(COc1ccc(-c2ccccc2)cc1)Nc1cccnc1 | -21.0% | 7.6% | 3.1% | 1.7 | · | -12.4%
CCC(=O)N1CCc2cc(Br)cc(S(=O)(=O)N3CCCC(C(=O)Nc4cccc(F)c4)C3)c21 (stereo unspecified) | -1.9% | · | -6.0% | · | -11.2% | -7.6%
O=c1c2nncn2ccn1-c1ccc(F)c(F)c1 | -23.2% | · | -25.0% | · | 31.6µM* | -4.2%
COCCNC(=O)c1c[nH]c2ccc(S(=O)(=O)N3CCC4(CC3)OCCO4)cc2c1=O | -10.7% | -7.9% | -4.2% | 7.6 | -9.7% | 8.1%
CC(=O)O[C@H]1[C@@H](O)[C@H](O)[C@H](Oc2c(O)c(C)c3c4c2[C@@H](C)CC[C@@H]4[C@@H](C)C[C@H]3C=C(C)C)O[C@H]1C | -21.2% | -7.8% | -9.1% | 111.1 | · | -16.3%
CC(=O)N1CCCc2ccc(NC(=O)c3ccc(C(F)(F)F)cc3)cc21 | -11.1% | · | -11.6%[60.1 µM] | · | -2.3% | 17.8%
Cc1ccc(-c2noc(-c3ccc(N4CCCCC4C)c([N+](=O)[O-])c3)n2)cc1 (stereo unspecified) | 0.9% | · | -6.9% | · | 1.7% | -29.0%
CSc1ccc(CNC(=O)C2(C)CCN2C(C)C)cc1 (stereo unspecified) | · | -1.5% | · | -7.0 | · | ·
CCCN1CCC(=O)N(CCN=[N+]=[N-])CC1 | 5.0% | 0.4% | -2.0% | 1.8 | 31.6µM* | -28.9%
CN(C1=C(NC(=O)c2ccccc2)C(=O)c2ccccc2C1=O)C1CCS(=O)(=O)C1 (stereo unspecified) | 79.4µM* | -1.1% | 6.1%[60.1 µM] | -28.9 | ? | 7.94µM*
Cc1sc2nc(SCC(=O)Nc3ccccc3F)[nH]c(=O)c2c1C | 5.0% | 5.8% | -4.5% | -3.2 | 7.1% | 16.2%
C/C=C\C=C\C(=O)N1CC2(CC(c3cccc(NC(=O)COc4ccc(Cl)cc4)c3)=NO2)C[C@H]1C(N)=O (stereo partly specified) | -20.7% | -11.3% | -18.8% | -81.3* | 8.4% | ?
SMILES | POLH inh | WRN helicase inh | POLK inh | PI5P4Ka inh | Pol beta inh | POLI inh
CC1CCN(Cc2c(O)ccc3c2O/C(=C\c2ccco2)C3=O)CC1 | 56.2µM* | ? | ? | -15.4 | 11.2µM* | ?
C=CCn1c(SCC(C)=O)nc2scc(-c3ccco3)c2c1=O | 39.8µM* | ? | ? | -55.3* | 10µM* | ?
O=C1OC(c2ccc(F)cc2)=C/C1=C\c1ccc([N+](=O)[O-])o1 | · | · | · | · | 7.08µM* | ·
COc1cc(NC(=O)CSc2ccc(-c3ccco3)nn2)cc(OC)c1 | -17.4% | -9.2% | -32.6% | ? | ? | 50.1µM*
COc1ccc(C(=O)CSc2ccc(-c3ccco3)nn2)cc1 | ? | -25.3% | -23.5% | ? | 14.1µM* | ?
CCCN(C(=O)c1ccc([N+](=O)[O-])c(C)c1)c1c(N)n(Cc2ccccc2)c(=O)[nH]c1=O | -11.4% | -3.9% | 5.4% | 6.0 | · | 32.5%
CCCCNc1nc2c(c(=O)n(Cc3ccccc3)c(=O)n2C)n1C | -0.1% | -1.9% | 1.7% | 0.4 | ? | -16.8%
CC(=O)Nc1cc(NC(C)=O)cc(C(=O)OCC(=O)Nc2ccc(S(=O)(=O)NC3=NCCCCC3)cc2)c1 | -16.3% | -4.5% | -22.5% | -2.6 | -27.3% | ?
CCSc1nnc(SCC(=O)Nc2cc(C)on2)s1 | ? | -12.4% | ? | ? | · | 44.7µM*
CCOc1ccc(CCNC(=O)CCS(=O)(=O)c2ccc(OC)cc2)cc1OCC | ? | -6.0% | -17.0% | 0.1 | ? | -10.4%
C=CCn1c(SCC(=O)N2CCOCC2)nc2scc(-c3ccco3)c2c1=O | 31.6µM* | 56.2µM* | ? | · | 28.2µM* | 15.8µM*
CC(OC(=O)c1ccc2c(c1)C(=O)N(Cc1ccncc1)C2=O)C(=O)Nc1cccc(Cl)c1Cl (stereo unspecified) | -5.3% | -7.3% | -11.4% | -7.5 | -18.4% | 235.2%
CCOc1nc2cnccc2n(CC(=O)Nc2ccc(C)c(C)c2)c1=O | -2.4% | 3.1% | -2.4% | -0.7 | 7.5% | -1.7%
COc1ccc2c3n(nc2c1)CCN=C3c1ccc(Cl)cc1 | -8.1% | 7.5% | -11.2% | -0.9 | · | -3.9%
O=C(CCc1ccc(O)cc1)c1c(O)cc(O)cc1O[C@H]1OC(CO)C(O)C(O)C1O (stereo partly specified) | · | · | -11.8%[60.1 µM] | · | · | ·
Cc1ccc(NS(=O)(=O)c2cccc3nsnc23)cc1 | -10.8% | 0.0% | 0.8% | -3.3 | 2.9% | 30.9%
O=C(Nc1nnc(S(=O)(=O)N2CCc3ccccc32)s1)c1cccc(Cl)c1 | 89.1µM* | · | -18.3% | · | 3.5% | 13.6%
COc1ccc(-c2coc3c(C)c4oc(=O)c(CC(=O)O)c(C)c4cc23)cc1 | -13.3% | -14.0% | -0.8% | -23.8 | -6.3% | 116.7%

Bioassay records from PubChem BioAssay.
